ChEMBL document CHEMBL3988442, “University of Dundee, Small-Polar-MMV Screening Library” (2021)

How the values were obtained:
[1] = target: T1, Aspartate--tRNA(Asp/Asn) ligase (Mycobacterium tuberculosis (strain ATCC 25618 / H37Rv)) (UniProt P9WFW3); experiment: Assay for Asp RNA synthetase-1 from Mycobacterium tuberculosis; assay type: functional; parameters: scale not given: direction of the effect not stated beside the values; details: 30 µM; further: in the data most compounds retested in dose-response had high values
T1 sequence (whole entry): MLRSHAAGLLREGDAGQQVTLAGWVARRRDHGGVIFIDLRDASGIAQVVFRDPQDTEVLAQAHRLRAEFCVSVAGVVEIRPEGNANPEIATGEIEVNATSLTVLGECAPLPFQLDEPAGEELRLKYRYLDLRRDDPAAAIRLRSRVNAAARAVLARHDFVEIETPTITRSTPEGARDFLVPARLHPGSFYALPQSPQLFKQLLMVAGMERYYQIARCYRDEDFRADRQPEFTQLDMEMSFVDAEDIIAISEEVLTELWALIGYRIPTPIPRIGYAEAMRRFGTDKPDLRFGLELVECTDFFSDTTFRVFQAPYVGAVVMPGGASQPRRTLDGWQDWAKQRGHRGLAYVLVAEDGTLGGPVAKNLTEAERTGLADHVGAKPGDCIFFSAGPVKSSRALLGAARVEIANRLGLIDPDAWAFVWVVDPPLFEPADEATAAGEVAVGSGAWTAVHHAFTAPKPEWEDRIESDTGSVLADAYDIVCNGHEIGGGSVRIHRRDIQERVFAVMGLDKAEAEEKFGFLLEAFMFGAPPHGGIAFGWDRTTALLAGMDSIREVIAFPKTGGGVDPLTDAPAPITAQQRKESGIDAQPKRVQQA

[2] = target: Shiga toxin 2 (Escherichia coli O157:H7) (UniProt P09385+P09386); experiment: E. coli 0.157:H7 Shiga Toxin SOP - stx2 screening assay; assay type: functional; parameters: scale not given: direction of the effect not stated beside the values; details: 30 µM

Row | SMILES | Percent Effect [1] | Percent Effect [2]
1 | O=C(NCc1ccccc1)c1nnc2ccc(N3CCOCC3)cc2n1 | -1.02% | -21.5%
2 | Cc1cc(C)n(CC2CN(Cc3cscn3)CCO2)n1 (stereo unspecified) | -1.81% | -3.38%
3 | COc1ccc(C2=CCN(C(=O)CN(C)CC(C)C#N)CC2)cc1 (stereo unspecified) | -3.34% | -65.5%
4 | O=C(c1ccncc1F)N1CCc2ncnc(-c3ccncc3)c2CC1 | 3.59% | -0.901%
5 | O=C(NCc1nn(-c2ccccc2)c2c1CCC2)NC1CC1 | 1.63% | 9.96%
6 | Cc1cnc(CN(C)C2CCN(CC(=O)N(C)c3nccs3)C2)o1 (stereo unspecified) | -1.66% | -15.8%
7 | CCOc1nnc(CN(C)C2CCCN(c3cccnn3)C2)s1 (stereo unspecified) | 3.86% | -25.9%
8 | CCn1nc(CNC(=O)C2CC(=O)N(C3CCCC3)C2)c2ccccc21 (stereo unspecified) | 2.02% | -13.1%
9 | CCN1CCC2(CC1)CC(NC(=O)N(C)C)c1cc(C)ccc12 (stereo unspecified) | 2.85% | -28.6%
10 | Cc1cc(N2CCC3(CCC(=O)N(CC4CC4)C3)CC2)nc(N)n1 | -0.719% | 0.426%
11 | COCC(=O)N(C)Cc1cccc(Cl)c1 | -0.779% | -8.03%
12 | CCc1csc(C2CCCN(C(=O)c3ccc(OC)nn3)C2)n1 (stereo unspecified) | -3.92% | 14.7%
13 | Cc1ccc(C(=O)NC2CCN(C(=O)Nc3ccccn3)CC2)o1 | 5.16% | 25.6%
14 | O=C(Cn1ccnc1)N1C[C@@H]2CC[C@H](Oc3ccccc3Cl)[C@@H]2C1 | -0.551% | 13.9%
15 | Cc1ccc(N2CC3(COCCN(Cc4nccs4)C3)OCC2=O)s1 (stereo unspecified) | 7.04% | -13.5%
16 | Cc1n[nH]cc1C(=O)N1CCCC(n2nnc3cc(F)ccc32)C1 (stereo unspecified) | -7.43% | -9.56%
17 | Cc1ccc(F)cc1S(=O)(=O)NCc1cccnc1N(C)C | 4.75% | -16.9%
18 | Cc1nn2c(N3CCC(O)CC3)cc(-c3ccccc3)nc2c1C | 1.19% | 7.56%
19 | O=C(CN1CCCCC1Cn1cccn1)NC1CCN(C2CC2)CC1 (stereo unspecified) | 1.64% | 4.12%
20 | CO[C@H]1CCN(Cc2cnn(C)c2)[C@@H]2CN(Cc3cccnc3)C[C@H]12 | 3.14% | -40.9%

Row | SMILES | Percent Effect [1] | Percent Effect [2]
21 | COc1ccc(S(=O)(=O)N2CCC(S(C)(=O)=O)CC2)cc1C | 1.12% | -1.05%
22 | Cc1cc(C)n(CC2CCCN2CC(=O)N(C)C)n1 (stereo unspecified) | -2.12% | 10.1%
23 | CN(c1ccc(F)c(F)c1)S(=O)(=O)c1cc(C(=O)O)cs1 | 1.3% | 20.8%
24 | COCc1ccccc1C(=O)NCCCN1CCCC1C(=O)N(C)C (stereo unspecified) | 5.84% | -26.7%
25 | O=C1CN(Cc2nnc(-c3ccccc3Br)o2)CCN1 | -4.51% | -24.1%
26 | Cc1nn(C)c2c(N3CCN(C(=O)C4CCC4)CC3)ncnc12 | -3.19% | -37.9%
27 | CC(C)c1nc(C2CCCN2CC(=O)Nc2nncs2)no1 (stereo unspecified) | -6.57% | 9.9%
28 | COc1cccc(CCNC(=O)CN2CCN(C)CC2C)c1 (stereo unspecified) | 0.495% | 20%
29 | O=C(c1ccoc1)N1CCC2(CC1)C(=O)Nc1ccccc12 | -1.51% | -2.64%
30 | CCN1CCC(NC(=O)CN2CCCC2Cn2nc(C)cc2C)CC1 (stereo unspecified) | -0.781% | 17.1%
31 | c1cnc(NCc2noc3c2CN(C2CCOCC2)CC3)nc1 | 2.79% | -7.78%
32 | Cn1cc(-c2nc(CN3CCc4c(ncn4C4CC4)C3)cs2)cn1 | -0.0232% | -83.4%
33 | NS(=O)(=O)c1ccc(NC(=O)CSc2ccc3c(c2)CCC3)cc1 | 3.87% | -78.8%
34 | O=C(NCCO)c1ccn(-c2ccc3ccccn23)n1 | 2.94% | -37%
35 | CN(C)C(=O)[C@H]1C[C@@H]2CN(S(=O)(=O)Cc3ccccc3)C[C@H]1O2 | 3.99% | -3.49%
36 | Cn1ncc2c1NC(=O)CC2c1ccc(Cl)cc1Cl (stereo unspecified) | 5.72% | -26.2%
37 | c1csc(CN2CCO[C@H]3[C@H](OCCN4CCCC4)CC[C@@H]32)n1 | 2.94% | -36.8%
38 | Cn1cc(C2COC3(CCN(C(=O)Cn4cccn4)CC3)C2)cn1 (stereo unspecified) | 8.57% | -7.73%
39 | Cc1cccc(-c2nc(CN3CCCCC3Cn3cncn3)no2)c1 (stereo unspecified) | -2.9% | 15.3%
40 | CCOc1ccccc1C1CCCN1 (stereo unspecified) | 2.67% | -3.4%

Row | SMILES | Percent Effect [1] | Percent Effect [2]
41 | O=C1[C@@H]2CCN(Cc3ccncc3)C[C@@H]2OCCN1c1ccccc1 | -1.46% | -5.4%
42 | O=c1c2ccccc2nc2n1CCN(Cc1cccs1)CC2 | 1.35% | 12%
43 | Cc1nc(C2CCCN(C(=O)c3cccc4c3OCO4)C2)no1 (stereo unspecified) | 5.25% | -12.6%
44 | Cc1nn(CC(=O)N2CCCCC2Cn2cccn2)c(C)c1Cl (stereo unspecified) | -0.127% | -13.2%
45 | CCCN(C)C(=O)c1ccc2c(c1)[nH]c(=O)n2CCOCC | -2.29% | -18.9%
46 | CC(C)CN1CCN(C)C2(CCN(Cc3ccsc3)CC2)C1=O | 1.25% | -3.28%
47 | Cc1cc(C)c(CNC(=O)N(C)Cc2sccc2C)c(=O)[nH]1 | 2.05% | 33.8%
48 | CC(Cn1cccn1)NC(=O)NCc1ccccn1 (stereo unspecified) | -4.37% | -30.2%
49 | O=C(NCc1cccnc1)C1=NN(c2ccccc2)C(=O)CN1 | 14.8% | -1.16%
50 | Cc1nn(C)cc1C(=O)Nc1cccc(CN2CCC(CO)CC2)c1 | 3.06% | -101%
51 | Cn1cc(-c2csc(CN3CCOCC3)n2)cn1 | -7.74% | 2.01%
52 | C=C(C)C(=O)N1CCC(C(=O)c2cc(C)cnc2N)CC1 | -5.78% | -12%
53 | Cc1nc(CN(C)C2CCN(Cc3ccc4ccccc4n3)C2)no1 (stereo unspecified) | 3.73% | -68.9%
54 | CCc1ccccc1-n1cc(O)c(C(=O)N2CCCCC2)n1 | 1.02% | 31%
55 | CCn1nnc2c1C(COC)CN(Cc1ccsc1)C2 (stereo unspecified) | -1.23% | -3.86%
56 | O=C(CCNC(=O)c1ccccc1)Nc1ccncc1 | -1.89% | -111%
57 | CCc1cc(C)c(C(=O)N2CCCC2CC(=O)c2cnn(C)c2)o1 (stereo unspecified) | -2.02% | 19.9%
58 | CC(=O)NCCC(=O)NCc1cccnc1-n1cnc2ccccc21 | -1.62% | -2.41%
